Source: PubChem
Only some compounds are listed: those with a hit (about 12% of all), similar ones and a draw of the others.
BAZ2B inh: qHTS Assay for Inhibitors of BAZ2B. AlphaScreen BAZ2B-H3K14Ac peptide displacement. Potency, µM (highest dose often 114 µM), most hits filed as inhibitors. 4.4% of 360,000 active. AID 504333, 2011; also: nearly all actives have a fitted effect of over 60% in size
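AlphaScreen displacement: compounds (up to 110uM) incubated 30 min at room temperature with a preformed 50 nM BAZ2B/50 nM biotinylated H3K14Ac peptide complex in PBS pH 7.4 with Tween-20. Donor and acceptor beads at 10 ug/mL final added, 20 min light-protected before reading.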
JMJD2A Tudor inh: qHTS Assay for Inhibitors of JMJD2A-Tudor Domain; Lysine-specific demethylase 4A (Homo sapiens), O75164; AlphaScreen JMJD2A-Tudor / H3K4me3 peptide binding; Potency, µM (highest dose often 114 µM), most hits filed as inhibitors; 4.4% of 390,000 active; also: nearly all actives have a fitted effect of over 50% in size
HP1b binding inh: HTS for Inhibitors of HP1-beta Chromodomain Interactions with Methylated Histone Tails; 0.56% of 390,000 active; Chromobox protein homolog 1 (Homo sapiens), P83916; AlphaScreen HP1-beta / biotin-H3K9me3 peptide binding; Potency, µM (titrated, usually from 114 µM), most hits filed as inhibitors; AID 540317, 2011; also: nearly all actives have a fitted effect of over 70% in size
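HP1-beta protein (50 nM final) preincubated 30 min at room temperature with biotinylated H3(1-18)K9me3 peptide (50 nM) in PBS pH 7.4, 0.01% Tween-20, then compound added for 30 min. AlphaScreen streptavidin donor/nickel chelate acceptor beads (10 ug/mL final), 30 min dark, luminescence read.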
L3MBTL1 block: qHTS Assay for the Inhibitors of L3MBTL1; Lethal(3)malignant brain tumor-like protein 1 (Homo sapiens), Q9Y468; AlphaScreen L3MBTL1–H3K9me1 peptide binding; Potency, µM (series often up to 57.1 µM), actives largely listed as inhibitors; 0.66% of 230,000 active; also: nearly all actives have a fitted effect of over 60% in size
Target sequence (Q9Y468 whole entry, looked up): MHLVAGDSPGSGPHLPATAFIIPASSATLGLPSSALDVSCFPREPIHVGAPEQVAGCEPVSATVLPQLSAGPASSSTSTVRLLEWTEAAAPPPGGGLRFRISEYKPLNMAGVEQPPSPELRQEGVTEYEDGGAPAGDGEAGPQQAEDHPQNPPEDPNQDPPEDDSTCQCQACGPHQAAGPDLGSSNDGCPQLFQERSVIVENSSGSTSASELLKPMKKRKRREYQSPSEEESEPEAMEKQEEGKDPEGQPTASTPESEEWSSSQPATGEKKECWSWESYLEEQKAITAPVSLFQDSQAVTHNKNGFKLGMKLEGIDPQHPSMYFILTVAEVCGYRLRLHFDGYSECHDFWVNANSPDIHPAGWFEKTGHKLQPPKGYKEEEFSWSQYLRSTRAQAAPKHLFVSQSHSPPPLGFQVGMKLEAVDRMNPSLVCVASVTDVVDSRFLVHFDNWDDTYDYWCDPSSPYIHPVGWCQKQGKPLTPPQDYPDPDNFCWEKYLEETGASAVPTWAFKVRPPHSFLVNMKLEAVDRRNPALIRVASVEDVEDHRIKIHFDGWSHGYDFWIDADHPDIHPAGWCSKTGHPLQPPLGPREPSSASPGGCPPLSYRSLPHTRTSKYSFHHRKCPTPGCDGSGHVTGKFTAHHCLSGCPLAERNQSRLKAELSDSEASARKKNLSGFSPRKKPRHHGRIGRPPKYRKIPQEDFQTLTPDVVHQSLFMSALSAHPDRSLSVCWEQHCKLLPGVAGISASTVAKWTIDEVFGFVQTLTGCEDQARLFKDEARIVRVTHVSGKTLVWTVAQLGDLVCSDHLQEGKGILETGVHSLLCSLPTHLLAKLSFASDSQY
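L3MBTL1 (50 nM) pre-complexed 30 min with biotinylated H3(1-15)K9me1 peptide (75 nM), then compounds added for 30 min at room temperature; AlphaScreen streptavidin donor/nickel chelate acceptor beads (10 ug/mL final) read after 30 min dark incubation.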
G9a block: qHTS Assay for Inhibitors of Histone Lysine Methyltransferase G9a; Histone-lysine N-methyltransferase EHMT2 (Homo sapiens), Q96KQ7; G9a H3K9 monomethylation, AlphaScreen, 2 h; Potency, µM (doses to about 102 µM), usual class: inhibitors; 8.8% of 350,000 active; AID 504332, 2011; also: nearly all actives have a fitted effect of over 75% in size
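AlphaScreen read-out: biotin-H3K9 peptide (500 nM) methylation by 20 nM enzyme with 20 uM SAM, 2 h at room temperature after 15 min compound preincubation; anti-monomethyl H3K9 antibody plus donor/acceptor beads, 10 min dark.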
Sfp inh: qHTS Assay for Inhibitors of Bacillus subtilis Sfp phosphopantetheinyl transferase (PPTase). Biochemical Sfp PPTase activity, qHTS. Potency, µM, most hits filed as inhibitors. 3.5% of 310,000 active. AID 1490, 2009;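 also: the enzyme is Sfp with the accession as filed and its product quenches rhodamine fluorescence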
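After 15 min at room temperature with compound, 15 nM Sfp received 5 uM rhodamine-CoA plus 12.5 uM BHQ-2-ybbR (50 mM Hepes pH 7.6, 10 mM MgCl2). Rate came from the fluorescence difference over 30 min, ex 525/em 598 nm.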
Each line names hits and unclear results; the compound was inactive in the other large screens; ! = not confirmed by another sample. Calls follow the shape of the dose curve; as a rule, active = well fitted curve in the direction sought with a large enough effect; inconclusive = small, poorly fitted or top-dose-only effect, or another doubt; inactive = no such curve, though single readings can be large; an effect the other way counts as inactive or inconclusive.

Cc1ccccc1C(=O)c1cccn1CC(=O)N1CCCCC1	none (no result: L3MBTL1 block)
CC(=O)Nc1ccc2c(CSc3nnc(-c4cccnc4)n3-c3ccc(C)cc3C)cc(=O)oc2c1	BAZ2B inh inconclusive, G9a block 8.91µM
O=C(O)c1cc(N2CCCCC2)nc2ccccc12	none (no result: BAZ2B inh, L3MBTL1 block, G9a block, Sfp inh)
Cn1c(-n2cccc2)c(-c2c(-c3ccccc3)[nH]c3c2c(=O)[nH]c(=O)n3C)c(=O)[nH]c1=O	BAZ2B inh 79µM, L3MBTL1 block 14µM (no result: Sfp inh)
CCOC(=O)Cn1c(=O)n(C2CCCCC2)c2nc(-c3ccccc3Cl)nc(C(N)=O)c21	none (no result: L3MBTL1 block, Sfp inh)
COc1ccc(-c2ccc3nnc(SCC(=O)N4CCCC4)n3n2)cc1	none (no result: Sfp inh)
CCOC(=O)c1c(NC(=O)/C=C/C(=O)O)sc(C)c1-c1ccc(C)c(C)c1	BAZ2B inh inconclusive, Sfp inh 25.1µM (no result: G9a block)
O=C1C2C3C=CC(O3)C2C(=O)N1N=Cc1cccc2ccccc12 (stereo not given)	none (no result: BAZ2B inh, L3MBTL1 block, G9a block, Sfp inh)
CCN(CC)CCNC(C(=O)Nc1cc(C(F)(F)F)ccc1Cl)c1ccccc1 (stereo not given)	BAZ2B inh inconclusive, G9a block 10µM
Cc1ncc(CO)c(/C=N/NC(=S)Nc2cccc(Cl)c2)c1O	BAZ2B inh 13µM, JMJD2A Tudor inh 56µM, HP1b binding inh inconclusive, L3MBTL1 block 14µM, G9a block inconclusive, Sfp inh 50µM
C=CCn1c(=O)c2ccccc2n2c(SCc3nc4ccccc4s3)nnc12	G9a block 12.6µM (no result: L3MBTL1 block)
O=C1CCC(C(=O)NCc2ccccc2)N1 (stereo not given)	none
C[C@H]1COC(=O)[C@@H](NC(=O)OCC2c3ccccc3-c3ccccc32)C/C=C\C[C@H](CC(=O)NCCO)C(=O)N1	none (no result: BAZ2B inh, G9a block, Sfp inh)
Cn1nnnc1Sc1ncnc2scc(-c3cccs3)c12	BAZ2B inh 10µM, JMJD2A Tudor inh 25µM, HP1b binding inh inconclusive (no result: Sfp inh)
COc1cc(CNc2ccc(N3CCCC3)cc2)ccc1OCc1ccccc1F	BAZ2B inh 25.1µM, JMJD2A Tudor inh 11.2µM, HP1b binding inh 20µM, L3MBTL1 block inconclusive, G9a block 10µM
COc1cc(SC)ccc1C(=O)NCCOc1c(C)cc(C)cc1C	Sfp inh 50µM
COC(=O)NC(NC(=S)Nc1ccc([N+](=O)[O-])cc1)C(Cl)(Cl)Cl (stereo not given)	JMJD2A Tudor inh inconclusive, L3MBTL1 block inconclusive, G9a block 10µM
COc1ccc(CNC(=O)Cc2c(C)c3c(cc(C)c4c(C)c(C)oc43)oc2=O)cc1OC	none (no result: L3MBTL1 block, Sfp inh)
COc1ccccc1OCCNC(=O)C1CC(=O)N(Cc2ccc(C)cc2)C1 (stereo not given)	G9a block inconclusive (no result: Sfp inh)
COc1cccc2sc(N3CCN(C(=O)CS(=O)(=O)c4ccc(Cl)cc4)CC3)nc12	none (no result: L3MBTL1 block, Sfp inh)
Cc1sc2nc(SCC(=O)NCCO)n(C)c(=O)c2c1C	none (no result: L3MBTL1 block)
CCc1cc2c(NCc3ccco3)ncnc2s1	BAZ2B inh 56µM, JMJD2A Tudor inh inconclusive, G9a block 45µM
Cc1ccc(S(=O)(=O)NC(CC(C)C)C(=O)NCCCn2nc(C)cc2C)cc1 (stereo not given)	none (no result: Sfp inh)
CCOC(=O)c1ccc(S(=O)(=O)Nc2cc(S(=O)(=O)Nc3ccc(OC)cc3)ccc2O)cc1	none (no result: BAZ2B inh, G9a block, Sfp inh)
CCN1CCN(Cc2ccc(NC(=O)c3cc(NC(=O)c4cc5cccc(OC)c5o4)cc(OC)c3)cc2C(F)(F)F)CC1	BAZ2B inh inconclusive, JMJD2A Tudor inh inconclusive, G9a block inconclusive, Sfp inh 45µM (no result: L3MBTL1 block)
CCOc1ccccc1NC(=O)CN1C(=O)CC(c2ccc(OC)c(OC)c2)Sc2ccccc21 (stereo not given)	G9a block inconclusive (no result: L3MBTL1 block, Sfp inh)
Cc1ncc(CO)c(/C=N/NC(=S)Nc2ccc(Cl)c(Cl)c2)c1O	BAZ2B inh 22µM, JMJD2A Tudor inh inconclusive, HP1b binding inh inconclusive, L3MBTL1 block inconclusive, Sfp inh 50µM (no result: G9a block)
COc1ccc(Cn2c(CCC(=O)Nc3cc(C)cc(C)c3)nc3cccnc32)cc1	none (no result: L3MBTL1 block, Sfp inh)
CN(C)c1ccc(C(=O)/C=C/c2ccco2)cc1	BAZ2B inh 50µM, G9a block 13µM, Sfp inh 50µM
CCC1CC=CC2C1C(=O)N(Cc1ccccc1)C2c1ccc(C(F)(F)F)cc1 (stereo not given)	none (no result: BAZ2B inh, L3MBTL1 block, G9a block)
CCN1CCN(c2nc(C)nc3c2sc(=S)n3C)CC1	JMJD2A Tudor inh inconclusive, G9a block 6.3µM, Sfp inh 2.8µM
N#CCCCSc1nnnn1-c1cc(C(F)(F)F)cc(C(F)(F)F)c1	none (no result: BAZ2B inh, JMJD2A Tudor inh, HP1b binding inh, L3MBTL1 block, G9a block)
Cc1cc(C)n2c(=S)[nH]nc2n1	BAZ2B inh 39.8µM, JMJD2A Tudor inh inconclusive, HP1b binding inh 8.91µM, G9a block 1.12µM, Sfp inh 2.82µM
N#Cc1cc2c([nH]c1=S)CCCCCC2	JMJD2A Tudor inh 3.16µM, HP1b binding inh inconclusive, G9a block inconclusive, Sfp inh 10µM
O=C1C=CC(O)(c2cc(=O)c3c(O)cc(O)cc3o2)C=C1	G9a block 45µM, Sfp inh inconclusive
CC(NC(=O)OCc1ccccc1)C(=O)NCC(=O)NC(Cc1ccc(OC(C)(C)C)cc1)C(=O)OC(C)(C)C (stereo not given)	none
